Reference: PubChem BioAssay (NCI)
Compounds without any hit were thinned out: in the full panel of roughly 83,000, 20% have a hit.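 Single-concentration screen, 48 h exposure, 96-well plates. Endpoint: percent growth. Below 10 = active.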 A number with no mark means an inactive call. Active and inactive are the calls of the source.

How the values were obtained:
Experiment in all cases: NCI-60 one-dose screen, 48 h (100 = growth as untreated, 0 = no growth, -100 = all killed)
Settings in all cases: 10 µM unless noted
HCT-15 colon = test system: HCT-15 colon
HT29 colon = test system: HT29 colon
SNB-75 CNS = test system: SNB-75 CNS
SNB-19 CNS = test system: SNB-19 CNS
U251 CNS = test system: U251 CNS
PC-3 prostate = test system: PC-3 prostate
SK-MEL-5 melanoma = test system: SK-MEL-5 melanoma
UACC-62 melanoma = test system: UACC-62 melanoma
LOX IMVI melanoma = test system: LOX IMVI melanoma
SK-MEL-28 melanoma = test system: SK-MEL-28 melanoma

SMILES | growth (HCT-15 colon) | growth (HT29 colon) | growth (SNB-75 CNS) | growth (SNB-19 CNS) | growth (U251 CNS) | growth (PC-3 prostate) | growth (SK-MEL-5 melanoma) | growth (UACC-62 melanoma) | growth (LOX IMVI melanoma) | growth (SK-MEL-28 melanoma)
Clc1ccc(N2N=C(c3cccc(Nc4ccncc4)c3)CC2c2ccccc2)cc1 (stereo not given) | 103% | 80.7% | 65% | 95.6% | 90.4% | 84.9% | 94% | 96.9% | 86.8% | 90.4%
O=C1NC(=S)NC(=O)C1=Cc1cn(Cc2ccccn2)c2ccccc12 | 42.9% | 72.2% | 52.8% | 53.4% | 31.5% | 47.5% | 73.6% | 70.5% | 27.1% | 73.4%
CC[C@H](C)[C@@H]1NC(=O)[C@H](Cc2ccc(O)cc2)N(C)C(=O)[C@H](Cc2ccccc2)NC(=O)CN(C)C(=O)[C@@H]2CCCN2C(=O)[C@@H](Cc2ccccc2)N(C)C(=O)[C@H](CC(C)C)NC1=O | 41.5% | 4.78% (active) | -11.6% (active) | -8.3% (active) | 6.02% (active) | 2.42% (active) | -67.2% (active) | -28.8% (active) | -18.6% (active) | -43.8% (active)
COc1ccccc1/C=C1\Oc2cc(OCCCN3CCCC3)ccc2C1=O | 77.7% | 16.4% | 83.5% | 91.2% | 76.5% | 85.8% | 79.8% | 95.6% | 75.8% | 91.9%
O=S(=O)(c1ccccc1)N1CCCc2ccccc21 | 99.3% | 99.8% | 95% | 97.2% | 90.3% | 91.3% | 102% | 91.7% | 96.4% | 105%
c1ccc(N2N=C(c3cccc(Nc4ccncc4)c3)CC2c2ccc3c(c2)OCO3)cc1 (stereo not given) | -26% (active) | 6.66% (active) | 5.74% (active) | 42.4% | 4.31% (active) | 14.3% | -14.3% (active) | 62.1% | -22.1% (active) | -52.7% (active)
CC1=CC2(C)/C=C(C)/C=C\CC(O)/C=C3/C=CC(=C4C(=O)OC2(CC1C)C4=O)OC3 (stereo not given) | -56.9% (active) | -6.52% (active) | 53.3% | 56.4% | -50.2% (active) | -8.09% (active) | 56.7% | 6.46% (active) | -89.1% (active) | -87.6% (active)
COC(=O)C1NC(=S)N(c2ccc(Cl)cc2)C1/C=C/c1ccccc1 (stereo not given) | 99.4% | 104% | 127% | 103% | 97.5% | 86.2% | 102% | 89.3% | 78.5% | 118%
O=C1C(=O)c2c(nc3ncccn23)-c2ccccc21 | -67.2% (active) | -17.2% (active) | -92.8% (active) | -88% (active) | -84% (active) | -4.28% (active) | -99.4% (active) | -92.8% (active) | -88% (active) | -85.7% (active)
O=C(NCCc1ccccn1)OCc1nc2nc(Cl)nc(N3CCOCC3)c2[nH]1 | -27.2% (active) | -28.9% (active) | 2.59% (active) | 37.2% | 16.3% | 22.7% | -10.8% (active) | 24.6% | -49.9% (active) | 41.9%
COc1ccc(/C=C(/c2ccccc2)[N+](=O)[O-])cc1 | -35% (active) | -26.7% (active) | -85.5% (active) | -19% (active) | -95.4% (active) | -56.7% (active) | -91.5% (active) | -17.6% (active) | -89.6% (active) | -17.7% (active)
CC(C)Cc1ccc(C(C)C(=O)NCc2ccc(Cn3c(=O)sn(-c4ccc(Cl)cc4)c3=O)cc2)cc1 (stereo not given) | 83.2% | 75.6% | 79.4% | 83.9% | 65.5% | 82.8% | 94.1% | 66.4% | 76.1% | 77%
O=C1Nc2ccccc2/C1=C\c1cccc(/C=C2/C(=O)Nc3ccccc32)n1 | -81.3% (active) | 2.35% (active) | -71.5% (active) | -82.7% (active) | -98.1% (active) | -28% (active) | -99.1% (active) | -67.3% (active) | -88.2% (active) | -88.8% (active)
CC(=O)c1c[nH]c2ccc(-c3ccnc(Nc4ccc(NC(=O)C5CCCC5)c(CN5CCOCC5)c4)n3)cc12 | -21.9% (active) | 6.97% (active) | -81.4% (active) | -6.49% (active) | 10.7% | 2.51% (active) | -74.6% (active) | -90.1% (active) | -54.2% (active) | -62.4% (active)
Cc1cccc(Oc2ccc(Nc3ncnc4ccc(NC(=O)CNCCO)cc34)cc2Cl)c1 | 62.6% | 38.4% | 77.1% | 65.6% | 44.9% | 61.4% | 77.6% | 97.6% | 14.6% | 68.8%
O=C(CSc1nc2sc3c(c2c(=O)n1Cc1ccccc1)CCCC3)N1CCN(c2ccccc2)CC1 | 94.8% | 90.2% | 79.4% | 110% | 90.8% | 83.2% | 98.5% | 96% | 97% | 106%
COc1cc(/C=C2\C(=O)N(Cc3ccc(Cl)cc3)c3ccccc32)cc(OC)c1OC | -37.7% (active) | 8.97% (active) | 12.5% | 50.3% | 3.6% (active) | 38.6% | 41.6% | 22.2% | -57.1% (active) | -42.6% (active)
COc1cccc(CNCCN2C(=O)c3ccc4c5c(ccc(c35)C2=O)C(=O)N(CCNCc2cccc(OC)c2)C4=O)c1 | 9.24% (active) | 2.39% (active) | 120% | 84.2% | 76.9% | 78.9% | 58.8% | 96.8% | 59.4% | 120%
CCCCCCCCCCCCC1CCC/C=C\CCC(=O)O1 (stereo not given) | 101% | 102% | 84.6% | 101% | 110% | 87% | 104% | 101% | 105% | 118%
O=C(Nc1ccc(Nc2ncccn2)cc1)NC1C=c2ccccc2=CC1 (stereo not given) | 102% | 103% | 91.8% | 103% | 99% | 108% | 99.7% | 92.9% | 108% | 107%
C=C(C)[C@@H]1CC[C@]2(C=O)CC[C@]3(C)[C@H](CC[C@@H]4[C@@]5(C)CCCNC(C)(C)[C@@H]5CC[C@]43C)[C@@H]12 | 34.3% | 14% | 110% | 84.6% | 50.4% | 48% | 66% | 69.9% | 84.9% | 96.7%
COc1cccc(NC(=O)c2cccc(-c3cc(=O)c4c(OC)c(OC)c(OC)cc4o3)c2)c1 | 54.7% | 50.8% | 89.8% | 82.5% | 62.1% | 57.1% | 63.9% | 62.1% | 49.9% | 73.4%
